Several values for one entry are separate records, joined by “and”; a condition that tells them apart may be missing. Equal entries are not always repeated. The panel holds about 79,000 compounds, 15% with a hit somewhere; the sample as a whole holds those more often. Activity calls are given as the source filed them. Cut-off read from the data, not from the text of the source: active = growth inhibition above about 70%; inactive = the rest.
Legend:
[1] = NCI Yeast Anticancer Drug Screen. Data for the rad50 strain (AID 155);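 note: 0% = growth of vehicle-only cultures of the same strain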; details: S. cerevisiae rad50 strain growth inhibition, stronger effect = higher value; at 50.0 µM unless noted
Summary of the method: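 Growth of the mutant yeast was measured after compound exposure and referenced to vehicle-treated cultures.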

[2] = NCI Yeast Anticancer Drug Screen. Data for the mec2-1 strain (AID 157); details: S. cerevisiae mec2-1 strain, stronger effect = higher value; at 50.0 µM unless noted
Summary of the method: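 Compounds were applied to mec2-1 yeast cells. Their growth was then compared with that of vehicle-treated cultures to give growth inhibition.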

[3] = NCI Yeast Anticancer Drug Screen. Data for the sgs1 mgt1 strain (AID 161);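 note: 0% = growth of cultures given vehicle only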; details: S. cerevisiae sgs1 mgt1 strain, stronger effect = higher value; at 50.0 µM unless noted
Summary of the method: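 Compounds are added to genetically altered yeast, and growth is compared with cultures given vehicle alone to give percent inhibition.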

[4] = NCI Yeast Anticancer Drug Screen. Data for the cln2 rad14 strain (AID 165);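 note: 0% = growth equal to vehicle treated cultures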; details: S. cerevisiae cln2 rad14 strain, stronger effect = higher value; at 50.0 µM unless noted
Summary of the method: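 Strain: cln2 rad14 yeast, altered in cell cycle control and DNA damage repair. Read-out: growth inhibition vs vehicle.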

[5] = NCI Yeast Anticancer Drug Screen. Data for the bub3 strain (AID 167); details: S. cerevisiae bub3 mutant strain, stronger effect = higher value; at 50.0 µM unless noted
Summary of the method: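 Whole-cell yeast assay. The mutant strain was incubated with compounds, and growth inhibition was determined by comparison with vehicle-treated cells.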

[6] = NCI Yeast Anticancer Drug Screen. Data for the mlh1 rad18 strain (AID 175); details: S. cerevisiae mlh1 rad18 strain growth inhibition, stronger effect = higher value; at 50.0 µM unless noted
Summary of the method: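 A repair-deficient yeast strain is exposed to test compound, and growth is scored relative to vehicle-treated controls.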

Measured: growth inhibition

Cc1cc(C(c2ccccc2)n2c3ccccc3c3ccccc32)cc(C)c1O (configuration not stated)
inactive: [1] 6.5% | [2] 11.3% | [3] 8.45% | [4] 0.25% | [5] -7.55% | [6] 16.4%

COc1ccc(NC(=O)CC/C(CC(=O)c2ccco2)=N/NC(=O)C(N)=O)cc1
inactive: [1] -4% | [2] -10.4% | [3] -15.8% | [4] -7.15% | [5] -14.1% | [6] -18.1%

C[C@@]1(O)C2CC3CC1(c1ccccc1)CC(/C3=N/O)/C2=N\O (some centres not stated)
inactive: [1] -14.3% | [2] -17.6% | [3] -1.8% | [4] 26.2% | [5] -16.7% | [6] 8.3%

N#Cc1ccc2c(c1)-c1cc(C#N)ccc1C2c1ccccc1
inactive: [1] 8.95% | [2] -10.8% | [3] -3.45% | [4] -42.5% | [5] -4.8% | [6] -6.95%

O=S(=O)(N/N=C1\CC2CCC1C2)c1ccccc1 (configuration not stated)
inactive: [1] -7.05% | [2] -16.1% | [3] -16.9% | [4] 27.8% | [5] 21.4% | [6] 4.4%

CC(=O)OC(CCC1CO1)OC(C)=O (configuration not stated)
inactive: [1] 0.65% | [2] 11.6% | [3] -0.2% | [4] -7.65% | [5] 15.2% | [6] -0.1%

O=I(=O)c1ccccc1
inactive: [1] 3.95% | [2] 9.7% | [3] 17.5% | [4] 26.6% | [5] 20.1% | [6] 17.9%

CS(=O)(=O)c1nc2[nH]cnc(=S)c2[nH]1
inactive: [1] 8% | [2] -8.2% | [3] -3.5% | [4] 10.9% | [5] 20.9% | [6] -7.1%

O=C(Nc1ccc(C(=O)O)cc1)Nc1cccc(Cl)c1
inactive: [1] -6.15% | [2] 2.1% | [3] -9.55% | [4] -14.3% | [5] 0.65% | [6] 7.4%

O=c1oc2ccccc2cc1O
inactive: [1] -12.2% | [2] -4.5% | [3] -6% | [4] -28.9% | [5] -18.3% | [6] 27.1%

CC1(C)C2CCC1(C)C(/C=N/NC(N)=O)C2 (configuration not stated)
inactive: [1] 5.4% | [2] 17.8% | [3] -5.6% | [4] -46% | [5] 20.4% | [6] 12.8%

Cc1ccc(S(=O)(=O)CC(=O)NC(C)C)cc1
inactive: [1] -3.9% | [2] -17% | [3] 4% | [4] 17.2% | [5] 3.2% | [6] 20.8%

Cc1cc(C)c([N+](=O)[O-])cc1N
inactive: [1] 20.9% | [2] 15.1% | [3] 26.6% | [4] 13.5% | [5] 22.8% | [6] 19.6%

CSc1ccc(C2NC(=O)NC2=O)cc1 (configuration not stated)
inactive: [1] -10.2% | [2] -14.6% | [3] -1.95% | [4] -9% | [5] 4.95% | [6] -10.1%

O=C(NC12CC3CC(CC(C3)C1)C2)C(=O)c1c[nH]c2ccc(Cl)cc12
inactive: [1] -9.15% | [2] -10.6% | [3] -4.1% | [4] 21.8% | [5] 8.5% | [6] -9.15%

CC1=C(C(=O)Nc2cc(=O)n(C)c(=O)n2C)C(c2ccco2)C(C(=O)Nc2cc(=O)n(C)c(=O)n2C)=C(C)N1
inactive: [1] -0.5% | [2] 17.9% | [3] -10.9% | [4] 13.3% | [5] -4.6% | [6] -0.4%

O=C(Cc1ccccc1)SC(=O)Cc1ccccc1
inactive: [1] -0.05% | [2] 28.8% | [3] 18.6% | [4] -8.9% | [5] 39.4% | [6] 10%

CC(=O)CC(=O)ON(C)C(=O)Cc1ccccc1
inactive: [1] 29.6% | [2] 15.2% | [3] -2.75% | [4] -4.4% | [5] -6.1% | [6] -8.35%

CCOc1ccc(NC(N)=O)cc1
inactive: [1] -44.5% | [2] -9.85% | [3] -14.5% | [4] -3.7% | [5] -2.55% | [6] 15.2%

Cc1cc(=O)[nH]c(N/N=C/C=C/c2ccccc2)n1
inactive: [1] -35.4% | [2] -25.7% | [3] -17.1% | [4] -15.8% | [5] -15.8% | [6] -25.9%

CCOC(=O)c1cc(C(O)C(O)C(O)CO)oc1C (configuration not stated)
inactive: [1] 14.6% | [2] 2.1% | [3] -6.45% | [4] -13.1% | [5] 21.9% | [6] 18.1%

CCCCCCCCCCCCCCCCCCCCCCCCC(=O)O
inactive: [1] -18.6% | [2] -22.6% | [3] -11.4% | [4] 4.15% | [5] -33.5% | [6] -25.5%

CC(C)NCC(O)c1ccc(O)c(O)c1 (configuration not stated)
inactive: [1] 31.9% and -20.8% | [2] -10.6% and -23.4% | [3] -3.35% and 16.2% | [4] 14.7% and -52% | [5] 18.7% and 27.4% | [6] -0.1% and -4.95%

Cc1nc2c(cnn2C)c(=O)n1C(C)C
inactive: [1] 3.3% | [2] -0.3% | [3] 3.8% | [4] -6.5% | [5] -11.3% | [6] 3.4%

ONC(CC(O)(NO)NO)c1ccccc1 (configuration not stated)
inactive: [1] -32.7% | [2] -32% | [3] -20.6% | [4] 12.6% | [5] -28.1% | [6] -25.9%

Nc1nc(Cl)c(N)c(NCC2(CO)CC(Cc3ccccc3)C2)n1 (configuration not stated)
inactive: [1] 26.4% | [2] -35.4% | [3] 18.9% | [4] 7.6% | [5] 31% | [6] 15.1%

Cc1c2noc1CCCCCCCCCCC2
inactive: [1] 18.9% | [2] 20% | [3] 3.6% | [4] -4.15% | [5] -13.7% | [6] 17.9%

Cc1ccc(S(=O)(=O)OC2CCSCC2)cc1
inactive: [1] -5.25% | [2] -10.3% | [3] 7.7% | [4] -11.9% | [5] 7.05% | [6] -4.8%

O=c1ccn(C2OC(COC3CCCCO3)C(OC3CCCCO3)C2OC2CCCCO2)c(=O)n1-c1ccccc1 (configuration not stated)
inactive: [1] 39.7% | [2] -4.8% | [3] 10.1% | [4] -1.4% | [5] -2.65% | [6] 5.25%

NC(=S)c1cccc(OCCc2ccccc2)c1
active: [1] 97.7% | [2] 99.4% | [3] 99% | [4] 96.3% | [5] 99.2% | [6] 98.7%

O=c1cc(Cl)c(=O)n(-c2ccccc2)[nH]1
inactive: [1] 3.5% | [2] -4.75% | [3] -3.25% | [4] -14.6% | [5] 0.9% | [6] 2.7%

Cc1ccc2ccc3ccccc3c2c1
inactive: [1] 46% | [2] 1.45% | [3] 9.2% | [4] 20.4% | [5] 17.9% | [6] 26.2%

CCc1ccc(O)cc1O
inactive: [1] -18.4% | [2] -12.9% | [3] -43.1% | [4] 10.7% | [5] -30.6% | [6] -4.6%

Nc1ccccc1SC(CC(=O)c1ccc(-c2ccccc2)cc1)c1ccco1 (configuration not stated)
inactive: [1] -18.4% | [2] -30.6% | [3] 17% | [4] -9.2% | [5] -7.6% | [6] -31.7%

CC(NC(=O)CNC(=O)OCc1ccccc1)C(=O)O (configuration not stated)
inactive: [1] 3.55% | [2] 9.35% | [3] 11.6% | [4] -0.35% | [5] 8.1% | [6] -10.1%

COC(=O)C(C)(N=Cc1ccccc1)c1ccccc1 (configuration not stated)
inactive: [1] -34.2% | [2] -30.9% | [3] 6.7% | [4] 17.4% | [5] -9.75% | [6] 0.6%

C(/C=N/NC1=NCCN1)=N\NC1=NCCN1
inactive: [1] 42% | [2] 18.1% | [3] 28.4% | [4] 2.85% | [5] 36.6% | [6] 41.5%

CCOc1cc2c(cc1C(C)c1ccc(OC)c(C)c1)OCO2 (configuration not stated)
active: [4] 74%
inactive: [1] 11.1% | [2] 5.6% | [3] -2.3% | [5] 26.2% | [6] 5.7%

Nc1ncnc2c1c(-c1nnc(-c3ccccc3)c(-c3ccccc3)n1)cn2C1OC(CO)C(O)C1O (configuration not stated)
inactive: [1] 44.1% | [2] -2.8% | [3] 38% | [4] -13.3% | [5] -4.25% | [6] 9.9%

C#CC(C)(O)CCC(C)C (configuration not stated)
inactive: [1] -10% | [2] -16.1% | [3] -3.3% | [4] 14.5% | [5] 10.8% | [6] -16.9%

COc1ccc2nc3ccccc3c(NCCC[N+](C)(C)[O-])c2c1[N+](=O)[O-]
inactive: [1] -6.4% | [2] -16.4% | [3] 3.45% | [4] -34.1% | [5] -13.1% | [6] -7.55%

CCOC(=O)CCC(NC(=O)OCc1ccccc1)C(=O)NNC(=O)OC(C)(C)C (configuration not stated)
inactive: [1] 30.1% | [2] 22% | [3] 36.5% | [4] 15.7% | [5] 5.15% | [6] 21.3%
